Values joined by “and” are separate entries in the source; they are usually repeats but may differ in a detail not shown here. Identical values can stand only once. Inconclusive results are not listed. Entries that show only a call come without a potency. The source holds several records for some structures; these can differ, active in one and inactive in another. Active and inactive are the calls of the source. Calls come from the whole dose curve; as a rule, active = well fitted cell-killing curve with a large enough effect in the repeat runs; inconclusive = weak or mixed curves, or effect the other way; inactive = flat fitted curve, though single readings scatter.

The values that follow come from PubChem BioAssay (Tox21).
Potency is the fitted concentration of half-maximal effect.

A short description of the assay: Human pregnane X receptor (PXR) small molecule agonists, qHTS cell viability counter screen (AID 1346977). Note: nearly all actives have a fitted effect of over 50% in size. Particulars: PXR-Luc HepG2 viability, CellTiter-Fluor, 24 h; series mostly up to 92.4 µM. An excerpt: U.S. Tox21 Program National Center for Advancing Translational Sciences [NCATS] NIH Chemical Genomics Center [NCGC] U.S. Environmental Protection Agency [EPA] National Institutes of Environmental Health Sciences [NIEHS] National Toxicology Program [NTP] U.S. Food and Drug Administration [FDA] Tox21 Assay Overview: The human pregnane X receptor (hPXR) regulates the expression of several drug metabolizing enzymes and induction of these proteins is a major mechanism for developing drug resistance in cancer. One such key enzyme catalyzing the drug metabolism is cytochrome P450 3A4 (CYP3A4). Changes in CYP3A4 expression affect drug metabolism, thereby reducing the therapeutic efficacy and altering toxicological response to a drug and which finally causes adverse drug interaction. To screen Tox21 libraries for compounds that activate hPXR-mediated CYP3A4 gene expression, PXR-Luc HepG2 cells were used. Also cytotoxicity of the compounds was tested in parallel by measuring the cell viability using CellTiter-Fluor assay system in the same wells.
Tox21 Assay Protocol Summary: PXR-Luc HepG2 cells were dispensed at 2,000 per well in 5uL of assay medium containing 5% charcoal-stripped FBS into white solid bottom 1536-well plates (Corning Life Sciences, Corning, NY) using a Multidrop Combi (Thermo Scientific, Waltham, MA) dispenser. The assay plates were incubated at 37 C and 5% CO2 for 5hr, and then 23nL of compounds dissolved in DMSO and positive control were transferred using a Pintool station (Wako, San Diego, CA). The assay plates were incubated at 37C and 5% CO2 for 24hr. For cytotoxicity read, after 23hr incubation at 37C, 1uL CellTiter-Fluor reagent (Promega Corporation, Madison, WI) was added to each well of the assay plates using Flying Reagent Dispenser (FRD, Aurora Discovery, San Diego, CA). After 1hr incubation at 37C and 5% CO2, the fluorescence signal was quantified using a ViewLux plate reader (PerkinElmer, Shelton, CT).
In the case of `Nc1cccc(N)c1`, the Potency result is “inactive”.

Regarding `NC(=O)N/N=C/c1ccc([N+](=O)[O-])o1`, the Potency result was “inactive and 27.3 µM (active) and 26.6 µM (active)”.

Consider `COC1=CC(=O)C[C@@H](C)[C@]12Oc1c(Cl)c(OC)cc(OC)c1C2=O`, for which the Potency entry was “inactive”. Turning to `CCOCCO`, the Potency entry is “inactive”. `COc1ccc(C(=O)c2ccccc2)c(O)c1`: the Potency result is “inactive”.

In the case of `N[C@@H](Cc1c[nH]c2ccc(O)cc12)C(=O)O`, the Potency result is “inactive”. Take `CCCCCCCCOc1ccc(C(=O)c2ccccc2)c(O)c1`: the Potency result is “inactive”. Turning to `CCCCNC(=O)NS(=O)(=O)c1ccc(N)cc1`, the Potency result is “inactive”.

As for `CC(C)Cc1ccc(C(C)C(=O)O)cc1` (stereo not given), the Potency entry was “inactive”. To `COc1cc(O)c(C(=O)c2ccccc2)cc1S(=O)(=O)O` belongs “inactive”. With `CN(C)Cc1cc(CN(C)C)c(O)c(CN(C)C)c1` the entry was “inactive”; with `Cc1cccc(C)c1O`, “inactive”.

On to `C=C(C)OC(C)=O`, for which the Potency result was “inactive”. With `C[C@]12C[C@H](O)[C@H]3[C@@H](CCC4=CC(=O)CC[C@@]43C)[C@@H]1CC[C@@H]2C(=O)CO` the entry was “inactive”. To `COc1cc(C=O)ccc1O` belongs “inactive”; to `OCCCc1ccccc1`, “inactive”.

On to `C=C(C)C(N)=O`, for which the Potency entry is “inactive”. Take `CCc1cc(C(N)=S)ccn1`: the Potency entry was “inactive”. With `O=C(O)CN(CC(=O)O)CC(=O)O` the entry was “inactive”; with `Cc1ccc(O)c(-n2nc3ccccc3n2)c1`, “inactive”; with `C=CC(=O)NC(C)(C)CS(=O)(=O)O`, “inactive”. Take `NC(=O)N1c2ccccc2C=Cc2ccccc21`: the Potency entry was “inactive”.

On to `CC(O)COc1ccccc1` (stereo not given), for which the Potency result was “inactive”. To `COc1ccccc1O` belongs “inactive”; to `CCCCCCCC(=O)OCC(O)CO` (stereo not given), “inactive”.

For `CO[C@H]1C=CO[C@@]2(C)Oc3c(C)c(O)c4c(O)c(c(/C=N/N5CCN(C)CC5)c(O)c4c3C2=O)NC(=O)/C(C)=C\C=C[C@H](C)[C@H](O)[C@@H](C)[C@@H](O)[C@@H](C)[C@H](OC(C)=O)[C@@H]1C`, the Potency was 35.5 µM (active) and 19.6 µM (active) and 23.7 µM (active). For the compound `O=c1c(-c2ccc(O)cc2)coc2cc(O)cc(O)c12`, the Potency entry is “inactive”. With `CCCCOC(=O)CCCCCCCCC(=O)OCCCC` the entry was “inactive”; with `OC[C@@H](O)[C@@H](O)[C@H](O)[C@H](O)CO`, “inactive”. With `C=CCOC(=O)CC(C)C` the entry was “inactive”; with `CC1(C)O[C@@H]2[C@@H](CO[C@@]3(COS(N)(=O)=O)OC(C)(C)O[C@@H]23)O1`, “inactive”; with `O=C1OC(c2ccc(O)cc2)(c2ccc(O)cc2)c2ccccc21`, 50.1 µM (active) and inactive. For the compound `C/C=C/c1ccc(O)c(OC)c1`, the Potency entry is “inactive”. With `C1CNCCN1` the entry was “inactive”; with `C#C[C@]1(O)CC[C@H]2[C@@H]3CCC4=CC(=O)CC[C@@H]4[C@H]3CC[C@@]21CC`, “inactive”. On to `CC(=O)CCC(C)C`, for which the Potency result was “inactive”. With `Cn1cnc2c1c(=O)[nH]c(=O)n2C` the entry was “inactive”; with `Oc1cccc(O)c1`, “inactive”; with `CC1=NN(c2ccccc2)C(=O)C1`, “inactive”. To `Cc1cccc(Nc2cc(Cl)nc(SCC(=O)O)n2)c1C` belongs “inactive”.
